This is an account of results in PubChem BioAssay AID411 (National Center for Advancing Translational Sciences (NCATS), 2006).

The structures appear in SMILES notation. Among all 72,000 compounds or so, about 1,600 (2.2%) were called active. Entries that show only a call come without a potency. The sample holds actives, similar compounds and a random draw of the others, so the mix is not that of the screen. Unmarked numbers belong to inactive results. Calls come from the whole dose curve; as a rule, active = well fitted inhibition curve with a large enough effect; inconclusive = small, poorly fitted or top-dose-only effect; inactive = flat fitted curve, though single readings scatter.
Potency is the fitted concentration of half-maximal effect.

Sequence of Luciferin 4-monooxygenase (Photinus pyralis) (P08659 whole entry, looked up): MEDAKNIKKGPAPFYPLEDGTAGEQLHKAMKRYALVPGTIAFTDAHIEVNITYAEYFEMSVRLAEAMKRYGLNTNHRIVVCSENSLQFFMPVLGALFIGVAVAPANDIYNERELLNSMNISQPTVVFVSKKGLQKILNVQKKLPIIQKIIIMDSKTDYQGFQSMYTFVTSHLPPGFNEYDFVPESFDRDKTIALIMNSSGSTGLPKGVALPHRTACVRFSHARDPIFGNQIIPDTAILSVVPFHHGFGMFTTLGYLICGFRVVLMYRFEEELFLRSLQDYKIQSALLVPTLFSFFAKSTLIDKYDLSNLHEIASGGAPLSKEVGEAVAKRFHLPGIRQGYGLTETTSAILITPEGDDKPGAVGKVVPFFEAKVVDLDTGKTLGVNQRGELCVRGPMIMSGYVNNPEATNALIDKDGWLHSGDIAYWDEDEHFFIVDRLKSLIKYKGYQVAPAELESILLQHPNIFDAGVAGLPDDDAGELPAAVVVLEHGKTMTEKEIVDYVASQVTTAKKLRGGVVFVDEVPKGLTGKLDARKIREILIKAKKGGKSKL

This assay has as its target Luciferin 4-monooxygenase (Photinus pyralis) (UniProt P08659). Briefly: qHTS Assay for Inhibitors of Firefly Luciferase. Note: nearly all actives have a fitted effect of over 40% in size. As to conditions: purified firefly luciferase, luminescence, 8 min; series mostly up to 57.1 µM. A digest of the protocol: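 qHTS concentration-response profiling: light output of P. pyralis luciferase with luciferin and 10 uM ATP, imidazole buffer pH 7.2. Read by luminescence after 8-min room-temperature incubation.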
(In qHTS, concentration-response curves come from the screen itself.)
For `Cc1cc(=O)oc(C)c1C(=O)Nc1cnc2ccccc2c1`, the Potency entry was “inactive”.
For `COc1cc(OC)c(C(=O)Nc2ccc(N(C)C)cc2)cc1OC`, the Potency is 15.8 µM (active).
Same read-out and setting: for `O=C1CCCC2=C1C(c1cccs1)n1nc(SCc3ccccc3)nc1N2` (stereo not given) the value was “inactive”.
On to `COc1ccc(-n2ncc3c(N4CCCc5ccccc54)ncnc32)cc1`, for which the Potency is 12.6 µM (active).
As for `CC(C)c1ccc(-c2nn[nH]n2)cc1`, the Potency is 15.8 µM (active).
Regarding `Cc1cc(NC(=O)c2cc(-c3cccs3)on2)nn1Cc1ccc(Cl)cc1`, the Potency entry was “inactive”.
`Fc1ccc2nc(N3CCCCC3)sc2c1`: the Potency was 25.1 µM (active).
Consider `Cc1ccc(NC(=O)CSc2nnc(-c3cnccn3)n2Cc2ccco2)cc1C`, for which the Potency entry was “inactive”.
For `Cn1cccc1Cc1nnc(SCC(=O)NCc2ccc3c(c2)OCO3)n1CCc1ccccc1`, the Potency entry is “inactive”.
The same measure, in the same setting: for `COc1ccc(C(=O)Nc2ccc3c(c2)OCO3)cc1OC` the value was 12.6 µM (active); for `COC(=O)c1[nH]c2ccccc2c1NS(=O)(=O)c1ccc(OC)cc1OC`, “inactive”; for `Cc1ccc(S(=O)(=O)NCc2cn3ccsc3n2)c(C)c1`, “inactive”.
As to `CCOC(=O)c1c(C)[nH]c(C(=O)COc2ccc3c(c2)OCO3)c1C`, the Potency result was “inactive”.
As to `c1coc(-c2nc3nc4ccccc4n3nc2-c2ccco2)c1`, the Potency entry was “inactive”.
As to `Cc1ccnc(N2CCC(C(=O)NC3CCCCCC3)CC2)n1`, the Potency entry is “inactive”.
Same read-out and setting: as for `CN(C(=O)COc1ccccc1)c1nnc(-c2ccncc2)s1`, the entry is “inactive”.
`Cc1ccc(C(=O)CSc2nc3ccccc3c(=O)n2N)o1`: the Potency entry is “inactive”.
The same measure, in the same setting: as for `CN(c1ccc(C(=O)NCCC2=CCCCC2)cc1)S(C)(=O)=O`, the entry is “inactive”; as for `Cc1nc2ccccc2c(=O)n1CCCn1ccnc1`, “inactive”.
Take `Nc1ncc(-c2cc3ccccc3oc2=O)s1`: the Potency was 12.6 µM (active).
Turning to `O=C(c1cc(-c2cccc(O)c2)on1)N1CCc2ccccc2C1`, the Potency result is “inactive”.
The same measure, in the same setting: as for `O=C(NCc1cn2ccsc2n1)Nc1ccc(Cl)cc1`, the entry is “inactive”.
Same read-out and setting: as for `CCn1c(SCC(=O)Nc2nc3ccc(OC)cc3s2)nnc1-c1ccoc1C`, the entry is “inactive”; as for `O=C(OC1CCOC1=O)c1ccc(-c2nc3ccccc3s2)s1` (stereo not given), 2.51 µM (active).
For `COc1ccc(-c2cc3n(n2)CCc2nc4ccccc4n2-3)cc1`, the Potency entry is “inactive”.
Turning to `O=S(=O)(NCCNS(=O)(=O)c1ccccc1)c1ccccc1`, the Potency result was “inactive”.
As for `CCOC(=O)Cc1csc(NC(=O)C(C)(C)C)n1`, the Potency result was “inactive”.
Regarding `CCOC(=O)NCc1ccc2c(c1)OCO2`, the Potency result is “inactive”.
On the same count and under the same terms, for `CN(C(=O)c1ccno1)c1nnc(-c2cccnc2)s1` the value was “inactive”; for `Cc1ccc(NC(=O)c2cc(-c3ccc(C)o3)nc3ccccc23)nc1`, 12.6 µM (active); for `Cc1nn(Cc2ccccc2)c(Cl)c1C(=O)OC1CCOC1=O` (stereo not given), “inactive”.
Take `CNC(=O)c1ccc2nc(NC(C)=O)sc2c1`: the Potency result is “inactive”.
Still for that read-out and setting: as for `COc1cccc(OCC(=O)Nc2ccccc2C(N)=O)c1`, the figure is 6.31 µM (active).
As to `CCOC(=O)C1CCCCN1Cc1ccc(OC)c(OC)c1OC` (stereo not given), the Potency result was “inactive”.
As for `CCCCSc1nnc(-c2ccc(C)cc2)o1`, the Potency was 15.8 µM (active).
On to `COc1ccccc1N1CCN(C(=O)c2cc(-c3ccc(Br)cc3)on2)CC1`, for which the Potency result is “inactive”.
The same measure, in the same setting: for `CCOC(=O)c1cc2cc(-c3c(C(=O)OCC)oc4cc(O)cc(O)c4c3=O)ccc2o1` the value was “inactive”; for `CC(=O)N1CCN(C(=O)c2cccc(S(=O)(=O)Nc3ccc(C)cc3)c2)CC1`, “inactive”.
Regarding `Cc1nc2ccc(NC(=O)N3CCC(c4ccccc4)C3)cc2nc1C` (stereo not given), the Potency result is “inactive”.
As for `Brc1cccc(-c2nnc3n2CCC3)c1`, the Potency entry was “inactive”.
On the same count and under the same terms, for `CCOC(=O)Cc1csc(NC(=O)CSc2nc(C)cc(=O)[nH]2)n1` the value was “inactive”; for `N#CCCN(CCC#N)c1nnc(-c2ccccc2)s1`, “inactive”.
Regarding `CN(c1nc2ccccc2n2c(-c3ccco3)nnc12)S(=O)(=O)c1ccccc1`, the Potency result is “inactive”.
With `Cn1c(=O)c(-c2ccccc2)nc2cnc(N3CCNCC3)nc21`, the activity change, negative = inhibition was -0.109% [at 11.4 µM].
`O=c1c(-c2ccc(F)c(F)c2)nc2cncnc2n1-c1ccccc1`: the activity change, negative = inhibition is 1.37% [at 11.4 µM].
For the compound `COc1ccc(OC)c(C(=O)CSc2nnc(-c3cccs3)o2)c1`, the Potency entry was “inactive”.
With `NC(=O)c1ccccc1NC(=O)c1ccccc1F`, the Potency entry is “inactive”.
Still for that read-out and setting: for `O=C(c1cc(-c2ccccc2O)on1)N1CCCC1` the value was “inactive”; for `c1c2c(cc3sc(N4CCCCC4)nc13)OCCO2`, 1.58 µM (active); for `COc1ccc(-c2cn3ccsc3n2)cc1`, 3.98 µM (active).
Same read-out and setting: as for `CCCOC(=O)Nc1ccccc1C(N)=O`, the entry is “inactive”; as for `COc1ccc(OC)c(N=Cc2c(O)[nH]c3ccccc23)c1`, “inactive”; as for `Cn1c(-c2ccco2)nc2cc3ccccc3cc21`, 0.501 µM (active).
As to `C(=C\c1ccccc1)/CSc1nnc(-c2cccnc2)n1Cc1ccco1`, the Potency result is “inactive”.
The same measure, in the same setting: for `CN(C(=O)c1ccccn1)c1nnc(-c2ccccn2)s1` the value was 10 µM (active); for `O=C(C1CCN(S(=O)(=O)Cc2ccccc2)CC1)N1CCCc2ccccc21`, “inactive”; for `COc1ccc(-n2c(C)cc(C(=O)CSc3nnc(-c4cccs4)o3)c2C)cc1`, “inactive”.
On to `CCN(CC)C(=O)CCC(=O)Nc1ccc(C(=O)OC)cc1`, for which the Potency entry was “inactive”.
The same measure, in the same setting: for `COc1ccc2nc(NC(=O)c3ccc(Br)s3)sc2c1` the value was 12.6 µM (active); for `O=S(=O)(c1ccc(Sc2nnc3ccccn23)nc1)N1CCOCC1`, “inactive”; for `O=C(c1cccs1)N1CCC(c2nc3ccccc3s2)CC1`, “inactive”.
As for `Cc1c(O)c(Br)c(C)c(O)c1Br` (tested in a mixture with another compound), the activity change, negative = inhibition was -10.4% [at 11.4 µM].
On to `O=S1(=O)CCN2C(=N1)SC1=C2CCN(Cc2ccccc2)C1`, for which the Potency result is “inactive”.
As for `O=C(c1ccco1)N1CCC2(CC1)CN(c1ncccn1)C2`, the activity change, negative = inhibition is -0.795% [at 11.4 µM].
The same measure, in the same setting: for `Cc1cc(N2CCCCC2)nc2ccc(Cc3ccc4nc(N5CCCCC5)cc(C)c4c3)cc12` the value was 0.114% [at 11.4 µM].
